The results in this text go back to ChEMBL document CHEMBL2218924, “A broad activity screen in support of a chemogenomic map for kinase signalling research and drug discovery” (Biochem J, 2013).

As a reminder, the residual activity is the signal under treatment as a percentage of the control signal.

In assay [1] the target is Protein kinase C delta type (Homo sapiens) (UniProt Q05655). Conditions: at 10 µM.
Assay [2] has as its target T1, Protein kinase C epsilon type (Homo sapiens) (UniProt Q02156).
T1 sequence (whole entry): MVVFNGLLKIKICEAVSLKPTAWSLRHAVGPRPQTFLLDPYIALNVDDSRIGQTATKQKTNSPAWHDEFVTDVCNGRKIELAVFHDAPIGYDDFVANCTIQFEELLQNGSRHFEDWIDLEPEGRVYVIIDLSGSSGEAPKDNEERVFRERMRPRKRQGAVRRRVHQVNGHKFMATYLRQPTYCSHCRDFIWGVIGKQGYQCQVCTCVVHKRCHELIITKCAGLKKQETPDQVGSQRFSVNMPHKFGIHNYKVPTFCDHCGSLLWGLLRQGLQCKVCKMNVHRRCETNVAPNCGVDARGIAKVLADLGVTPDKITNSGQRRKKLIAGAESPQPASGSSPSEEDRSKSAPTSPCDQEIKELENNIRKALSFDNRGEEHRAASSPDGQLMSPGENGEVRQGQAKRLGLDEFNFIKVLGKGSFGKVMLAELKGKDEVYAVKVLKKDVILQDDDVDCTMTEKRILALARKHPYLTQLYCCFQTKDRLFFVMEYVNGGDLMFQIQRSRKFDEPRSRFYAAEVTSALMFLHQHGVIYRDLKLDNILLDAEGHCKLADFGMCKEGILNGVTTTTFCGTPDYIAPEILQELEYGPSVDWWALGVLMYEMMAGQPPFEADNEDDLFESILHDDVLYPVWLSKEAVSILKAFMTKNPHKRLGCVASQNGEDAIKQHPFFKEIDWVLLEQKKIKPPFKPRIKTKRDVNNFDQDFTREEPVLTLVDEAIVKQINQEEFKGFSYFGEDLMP
Conditions: at 1 µM.

In assay [3] the target is T1, Protein kinase C epsilon type (Homo sapiens). Conditions: at 10 µM.

Protein kinase C delta type (Homo sapiens), sequence (Q05655 whole entry, looked up): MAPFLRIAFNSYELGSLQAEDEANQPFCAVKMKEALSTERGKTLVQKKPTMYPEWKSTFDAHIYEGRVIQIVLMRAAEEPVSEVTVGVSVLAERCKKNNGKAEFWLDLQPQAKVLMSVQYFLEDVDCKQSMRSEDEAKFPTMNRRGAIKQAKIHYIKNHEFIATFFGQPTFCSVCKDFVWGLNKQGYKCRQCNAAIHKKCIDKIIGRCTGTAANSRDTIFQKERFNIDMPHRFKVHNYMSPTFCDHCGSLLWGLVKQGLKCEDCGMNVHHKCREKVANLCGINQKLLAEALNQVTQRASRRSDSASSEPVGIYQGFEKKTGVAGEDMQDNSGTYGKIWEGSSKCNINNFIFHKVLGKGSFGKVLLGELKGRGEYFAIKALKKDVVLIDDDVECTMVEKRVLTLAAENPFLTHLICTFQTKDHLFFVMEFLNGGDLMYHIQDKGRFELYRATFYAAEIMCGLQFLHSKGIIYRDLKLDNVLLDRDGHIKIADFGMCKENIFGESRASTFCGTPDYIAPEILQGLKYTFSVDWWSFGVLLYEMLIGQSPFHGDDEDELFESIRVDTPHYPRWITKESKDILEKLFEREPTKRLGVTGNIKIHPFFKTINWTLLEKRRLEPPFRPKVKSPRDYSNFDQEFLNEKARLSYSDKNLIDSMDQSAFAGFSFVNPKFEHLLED

Regarding `CC(C)(C)c1cc(C=C(C#N)C#N)cc(Br)c1O`, the residual activity in assay [1] turned out to be 97%; in assay [2], 108%.
On to `COc1ccc2c(c1)/C(=C/c1cnc[nH]1)C(=O)N2`, for which the residual activity stood at 61% in assay [1] and 80% in assay [3].
Consider `COc1cc(OC)c(/C=C2\C(=O)Nc3ccccc32)c(OC)c1`, for which the residual activity in assay [2] worked out at 95%; in assay [3], 107%.
For `O=c1[nH]c2ccccc2n1C1CCN(Cc2ccc(-c3nc4cc5[nH]cnc5cc4nc3-c3ccccc3)cc2)CC1`, the residual activity is 111% in assay [1], 87% in assay [2] and 100% in assay [3].
`c1cc(-c2cnn3cc(-c4ccc(OCCN5CCCCC5)cc4)cnc23)ccn1`: the residual activity in assay [3] came to 103%.
Take `COc1cc2ncnc(Nc3ccc(OCc4ccccc4)cc3)c2cc1OC`: the residual activity in assay [1] worked out at 106%; in assay [2], 104%; in assay [3], 119%.
Taken in the same sequence, the figures for `CCn1cnc2c(Nc3cccc(Cl)c3)nc(N[C@@H]3CCCC[C@@H]3N)nc21` were 59%, 100% and 80%.
As for `COc1ccc2c(c[n+](C)c3c4cc5c(cc4ccc23)OCO5)c1OC`, the figures for the residual activity in assay [2] and in assay [3] were 88% and 78%, respectively.
In the case of `COC(=O)[C@@]1(O)C[C@H]2O[C@]1(C)n1c3ccccc3c3c4c(c5c6ccccc6n2c5c31)C(=O)NC4`, the residual activity in assay [1] was 3%; in assay [2] it was 51%; in assay [3] it was 10%.
Taken in the same sequence, the figures for `CCc1nc(-c2ccc(OC)cc2)[nH]c1-c1ccncc1` were 105%, 104% and 109%.
With `C[S+]([O-])c1ccc(-c2nc(-c3ccc(F)cc3)c(-c3ccncc3)[nH]2)cc1` (centres undefined), the residual activity stood at 105% in assay [1], 125% in assay [2] and 105% in assay [3].
On to `O=C1Nc2ccc3ncsc3c2/C1=C/c1c[nH]cn1`, for which the residual activity in assay [1] amounted to 5%; in assay [2], 27%; in assay [3], 9%.
Taken in the same sequence, the figures for `O=[N+]([O-])/C=C/c1ccc2c(c1)OCO2` were 95%, 81% and 81%.
With `CC(C)[C@H](CO)Nc1nc(Nc2cccc(Cl)c2)c2ncn(C(C)C)c2n1`, the residual activity in assay [3] worked out at 92%.
